Source: PubChem (National Center for Advancing Translational Sciences (NCATS))
Only some compounds are listed: those with a hit (about 19% of all), similar ones and a draw of the others.
KB-V1 cytotox: kills drug-selected multidrug resistant KB-V1 cells. KB-V1 MDR cells viability, CellTiter-Glo, 72 h. Potency, µM (highest dose often 46.1 µM), hits mostly cytotoxic. 3.4% of 400,000 active. AID 1347076; note: nearly all actives have a fitted effect of over 60% in size
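Compound-treated KB-V1 multidrug-resistant cells, 72 h, 37 degrees C; viability by CellTiter-Glo. Fitted qHTS curves give the values.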
HT1080NT lethal: kills 2HG-producing HT-1080-NT fibrosarcoma cells; HT-1080-NT fibrosarcoma viability, CellTiter-Glo ATP luminescence, 48 h; Potency, µM (series often up to 46.1 µM), without a hit: at the highest dose activity, negative = less viability, hits mostly cytotoxic; 1.6% of 360,000 active; AID 686970;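 note: NT is the 2HG producing partner of a matched IDH1 knockdown line; 0% = DMSO-treated cells and -100% = media-only wells without cells; nearly all actives have a fitted effect of over 55% in size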
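Viability by CellTiter-Glo luminescence after 48 h compound exposure at 37C of HT-1080-NT cells (750/well, RPMI, 5% FBS). % activity scaled between DMSO wells and medium-only wells, then curve-fitted and categorized by curve class.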
DT40 TDP1 CPT: DT40-hTDP1 cell growth loss with CPT. chicken DT40 Tdp1-/-;hTDP1 cells + 20 nM CPT, ATP luminescence, 48 h. AID 686979. 12% of 420,000 active. Potency, µM (top dose mostly 46.2 µM), for the others: at the top dose activity change, negative = growth inhibition, actives largely listed as inhibitors; note: nearly all actives have a fitted effect of over 55% in size
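Cell growth measured by CellTiter-Glo luminescence after a minimum 48 h, 37 C compound exposure with 20 nM CPT in Tdp1-knockout DT40 cells stably expressing hTDP1, seeded 400/well; qHTS titration format.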
TDP1 cell noCPT: qHTS for Inhibitors of human tyrosyl-DNA phosphodiesterase 1 (TDP1): qHTS in cells in absence of CPT. DT40 Tdp1-/- hTDP1 cells, no CPT, ATP luminescence, 48 h. Potency, µM (series often up to 46.2 µM), for the others: top-dose activity change, negative = growth inhibition, actives largely listed as inhibitors. 15% of 420,000 active. AID 686978, 2013; note: nearly all actives have a fitted effect of over 55% in size
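Luminescent ATP content (CellTiter-Glo) served as the growth readout. Knockout chicken DT40 cells expressing human TDP1 were exposed to compounds without camptothecin for a minimum 48 hr at 37 °C.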
KB-3-1 cytotox: KB-3-1 parental cell cytotoxicity | KB-3-1 viability, CellTiter-Glo ATP luminescence, 72 h | Potency, µM (doses to about 46.1 µM), usual class: cytotoxic | 1.4% of 400,000 active | AID 1347075; note: nearly all actives have a fitted effect of over 60% in size
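Multi-concentration cytotoxicity screen in KB-3-1 cells grown in DMEM lacking phenol red with 10% FBS. After 72 h at 37 °C with compound, ATP-dependent luminescence was recorded.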
HT1080 IDH1KD tx: kills HT-1080 cells with IDH1 knockdown. AID 686971. 2% of 360,000 active. HT-1080 IDH1 knockdown viability, ATP luminescence, 48 h. Potency, µM (titrated, usually from 46.1 µM), inactives show at the highest dose activity, negative = toxicity, hits mostly cytotoxic;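 note: 0% = DMSO wells and -100% = cell-free medium wells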
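Cytotoxicity counter-line: IDH1KD HT-1080, 48 h, CellTiter-Glo. Curves classed by r2, magnitude and activity.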
* = called active by the depositor; i = inactive; ? = inconclusive; / = no result given; [ ] = dose if it differs, or a comment. Calls come from the whole dose curve; as a rule, active = well fitted curve in the direction sought with a large enough effect; inconclusive = small, poorly fitted or top-dose-only effect, or another doubt; inactive = no such curve, though single readings can be large; an effect the other way counts as inactive or inconclusive. Unless noted, % is set by controls: 0 for no effect and ±100 for the full control effect; potency is the fitted concentration of half-maximal effect.

SMILES	KB-V1 cytotox	HT1080NT lethal	DT40 TDP1 CPT	TDP1 cell noCPT	KB-3-1 cytotox	HT1080 IDH1KD tx
C=CCOc1ccc(C(c2c(C)n(C)n(-c3ccccc3)c2=O)c2c(C)n(C)n(-c3ccccc3)c2=O)cc1	i	-1%	-1%	-30%	?	-1%
Cc1cccc(OCCOCCSc2ncccn2)c1	i	-1%	-10%	-30%	i	-2%
CC(C)(C)N(Cc1ccccc1)C(=O)COC(=O)C1CC1	i	-4%	-6%	-21%	i	-7%
CCc1nc2ccc(C(=O)NC3CCN(C)CC3)cn2c1N(C)CCC(C)C	i	16µM*	?	?	i	?
N=c1c(C(=O)NC2CCCCC2)cc2c(=O)n3ccccc3nc2n1CC1CCCO1 (stereo not drawn)	i	10%	4%	?	i	4%
CN(NC(=O)Nc1ccccc1)c1cnn(C)c(=O)c1Cl	?	-13%	?	-56%	i	3%
C=CCn1c(SCC(=O)N2CCOCC2)nnc1C(C)NC(=O)c1ccccc1 (stereo not drawn)	i	-9%	1%	-9%	i	-5%
Cc1cccc2c(=O)[nH]c3c(-c4nc(-c5ccc(Cl)cc5)cs4)c(O)cn3c12	i	/	4µM*	7.1µM*	i	/
Cc1ccccc1N1CCN(Cc2c(C#N)c3ccccc3n2C)CC1	i	0%	18µM*	?	i	15%
COc1cc(-c2cccc(Cl)c2)cc2c1OCCN(C(=O)CCn1ccc(C)n1)C2	/	/	1%[9.04 µM]	?	/	/
c1ccc(Nc2nc(NCC3CCCO3)c3ccccc3n2)cc1 (stereo not drawn)	21µM*	23µM*	3.7µM*	3.3µM*	16µM*	18µM*
COc1cc(/C=C2/CCc3ccccc3C2=O)cc(OC)c1OC	12µM*	-17%	?	15µM*	?	-23%
C[C@H](NC(=O)c1cc2c(cn1)[nH]c1ccccc12)C(=O)O	i	8%	?	?	i	3%
CCCc1cc(N2CCN(c3ccccc3F)CC2)n2cnnc2n1	?	/	18µM*	26µM*	?	/
C=CC(C)(C)c1[nH]c2ccccc2c1C1=C(O)C(=O)C(c2c[nH]c3c(CC=C(C)C)cccc23)=C(O)C1=O	/	/	13µM*	13µM*	/	/
CCCCCC(=O)Nc1cccc(C2=NOC3(C2)C[C@@H](C(N)=O)N(C(=O)CC(c2ccccc2)c2ccccc2)C3)c1 (stereo partly drawn)	i	-22%	23µM*	?	16µM*	?
CC(C)(C)c1ccc(-n2ncc3c2CCCC3NC(=O)CN2CCCC2=O)cc1 (stereo not drawn)	8.2µM*	?	18µM*	16µM*	?	1%
N#Cc1cccc(NC(=O)c2cc(C3CCCCN3C(=O)C3CC3)on2)c1 (stereo not drawn)	i	2%	26µM*	?	i	-3%
CN(CC(=O)Nc1ccc(Cl)c(Cl)c1)CC(=O)N1CCCCCC1	i	-10%	?	26µM*	i	-3%
COc1ccc2c(C)c(Cc3ccccc3)c(=O)oc2c1OC	?	10%	?	?	i	6%
CCCc1nc2oc3ccccc3c(=O)c2c(=O)n1CCCOC	i	-3%	9%	-14%	i	-2%
COc1ccc(C2=NN3C(C2)c2ccccc2OC32C(=O)N(C)c3ccccc32)cc1 (stereo not drawn)	i	?	?	21µM*	i	?
Cc1ccc(C(=S)N2CCCCCC2)cc1	i	14%	16µM*	23µM*	i	6%
CCC(=O)N1CCc2cc(Br)cc(S(=O)(=O)CCC(=O)N3CCN(c4cccc(C)c4)C(C)C3)c21 (stereo not drawn)	i	/	?	?	i	/
O=C(Nc1cccc(S(=O)(=O)N2CCCCC2)c1)c1ccc2ncsc2c1	i	-6%	?	?	?	-10%
